Source: PubChem (National Center for Advancing Translational Sciences (NCATS))
TGFb inhibitor: inhibitors of TGF-b signaling | Potency, µM (series often up to 46.1 µM), for the others: at the highest dose activity, negative = inhibition, usual class: inhibitors | AID 588855 | 1.2% of 410,000 active | HepG2 CAGA-GFP TGF-b/SMAD3 reporter, GFP fluorescence, 18 h; TGF-beta stimulated, 500 pg/mL final; note: potency is the fitted concentration of half-maximal effect; % is set by controls: 0 for no effect and ±100 for the full control effect; nearly all actives have a fitted effect of over 65% in size
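Smad-responsive CAGA-GFP expression was quantified in HEPG2 cells exposed to compounds and 500 pg/mL final TGF-beta for 18 h at 37 degrees C; unstimulated wells defined full inhibition.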
HepG2 viability: HepG2 cytotoxicity, counter-screen for TGF-b inhibitors | HepG2 CAGA-GFP viability, ATP luminescence, 18 h | Potency, µM (highest dose often 46.1 µM), inactives show at the top dose activity change, negative = cytotoxicity, most hits filed as cytotoxic | 0.76% of 410,000 active | AID 588856; note: potency is the fitted concentration of half-maximal effect
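HepG2 CAGA-GFP cells (1000/well, DMEM with 1% FBS) received compound, then TGF-beta at 500 pg/mL final, and were incubated 18 hours at 37 degrees C. Viability was read by CellTiter-Glo luminescence. Media-only wells were set as complete cell-killing and DMSO as no toxicity.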
TDP1 block: TDP1 (human) enzyme inhibition | Q9NUW8 | recombinant TDP1, AlphaScreen DNA substrate cleavage | Potency, µM (top dose mostly 130 µM), without a hit: at the top dose activity change, negative = inhibition, most hits filed as inhibitors | 0.28% of 350,000 active; note: potency is the fitted concentration of half-maximal effect; % is set by controls: 0 for no effect and ±100 for the full control effect; nearly all actives have a fitted effect of over 40% in size
Target sequence (Q9NUW8 whole entry, looked up): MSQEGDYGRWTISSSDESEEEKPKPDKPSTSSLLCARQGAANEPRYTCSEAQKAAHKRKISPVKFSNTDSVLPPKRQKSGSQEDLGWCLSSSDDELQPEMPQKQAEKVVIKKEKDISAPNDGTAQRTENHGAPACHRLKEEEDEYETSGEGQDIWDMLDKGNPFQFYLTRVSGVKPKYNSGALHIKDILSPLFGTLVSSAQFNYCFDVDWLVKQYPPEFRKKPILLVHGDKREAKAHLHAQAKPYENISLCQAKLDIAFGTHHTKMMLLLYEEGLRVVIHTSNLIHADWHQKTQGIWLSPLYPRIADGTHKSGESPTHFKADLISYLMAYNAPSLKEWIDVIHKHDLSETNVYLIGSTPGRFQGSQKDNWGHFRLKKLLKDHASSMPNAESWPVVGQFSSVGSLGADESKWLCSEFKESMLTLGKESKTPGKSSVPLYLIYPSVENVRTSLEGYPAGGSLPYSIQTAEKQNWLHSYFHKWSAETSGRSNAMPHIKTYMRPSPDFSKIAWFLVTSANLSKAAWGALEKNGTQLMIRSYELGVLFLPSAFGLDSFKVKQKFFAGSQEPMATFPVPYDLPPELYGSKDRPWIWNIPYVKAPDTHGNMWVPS
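Compounds were preincubated with Tdp1 (1 nM final) for 15 min at room temperature before substrate (15 nM final) started a 5 min reaction; beads (10 ug/ml final) were then added for 10 min before AlphaScreen detection.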
DT40 TDP1 no CPT: qHTS for Inhibitors of human tyrosyl-DNA phosphodiesterase 1 (TDP1): qHTS in cells in absence of CPT. DT40 Tdp1-/- hTDP1 cells, no CPT, ATP luminescence, 48 h. Potency, µM (titrated, usually from 46.2 µM), for inactives: at the top dose activity change, negative = growth inhibition, most hits filed as inhibitors. 15% of 420,000 active; note: potency is the fitted concentration of half-maximal effect; % is set by controls: 0 for no effect and ±100 for the full control effect; nearly all actives have a fitted effect of over 55% in size
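Readout: luminescence from CellTiter-Glo after 30 min in the dark at RT. Cells: DT40 Tdp1-/- with stable hTDP1, 400/well. Exposure: compounds alone, ≥48 hr, 37 °C.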
DT40 TDP1 CPT: DT40-hTDP1 cell growth loss with CPT. chicken DT40 Tdp1-/-;hTDP1 cells + 20 nM CPT, ATP luminescence, 48 h. Potency, µM (doses to about 46.2 µM), for the others: at the top dose activity change, negative = growth inhibition, actives largely listed as inhibitors. 12% of 420,000 active. AID 686979; note: potency is the fitted concentration of half-maximal effect; % is set by controls: 0 for no effect and ±100 for the full control effect; nearly all actives have a fitted effect of over 55% in size
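Chicken DT40 Tdp1-/- cells complemented with human TDP1, 400 cells/well, exposed to compounds plus 20 nM camptothecin for at least 48 h at 37 C; viability read as ATP content by CellTiter-Glo luminescence.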
IL1B secr inh: inhibitors of inflammasome signaling (IL-1 beta secretion); activity change, % at 57.5 µM; THP-1 LPS/ATP IL-1B secretion, AlphaLISA, 16 h; hits give low values; AID 743279; 4.7% of 360,000 active; in the data active = activity change below about -50%; inconclusive = mostly about -30% to -49%; note: % is set by controls: 0 for no effect and ±100 for the full control effect
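Secreted IL-1B measured by AlphaLISA bead assay after 16 h compound exposure of THP-1 cells; compounds (final up to 57.5 uM) added 1 h before LPS (250 ng/mL) and ATP (1.25 mM) stimulation; lower signal means less secretion.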
An asterisk follows results filed as active; ? = inconclusive; . = no result shown; [ ] = remark or other dose. Compounds with a hit are over-represented: about 19% of the library has one in this group of screens. Unless noted, calls come from the whole dose curve; as a rule, active = well fitted curve in the direction sought with a large enough effect; inconclusive = small, poorly fitted or top-dose-only effect, or another doubt; inactive = no such curve, though single readings can be large; an effect the other way counts as inactive or inconclusive.

SMILES	TGFb inhibitor	HepG2 viability	TDP1 block	DT40 TDP1 no CPT	DT40 TDP1 CPT	IL1B secr inh
C[C@]12CC[C@H](O)CC1=CCC1C2CC[C@@]2(C)C1CC[C@@H]2NCc1ccccc1 (stereo partly drawn)	-9%	-12%	.	21µM*	21µM*	17
CCCn1c(-c2ccc(F)cc2)nc2c(NCCCN(CCO)CCO)nc(C)nc21	.	.	9%	.	.	.
COC(=O)[C@@H]1C[C@H]1[C@@H](NC(C)=O)c1ccccc1	.	.	9%	.	.	.
Cc1c(C2(c3cc(C(C)C)c(O)c(Br)c3C)OS(=O)(=O)c3ccccc32)cc(C(C)C)c(O)c1Br	-26%	-8%	.	-7%	-1%	.
CCOC(=O)OCC1OC(C#Cc2ccccc2)C=CC1Oc1cccc(N(C)C)c1 (stereo not drawn)	.	.	9%[21 µM]	.	.	.
COc1ccccc1NS(=O)(=O)c1cc(N)ccc1N1CCCCC1	-2%	15%	-7%	?	-24%	-11
O=C(c1ccccc1)N1CCc2cc(CNS(=O)(=O)c3ccc(Cl)s3)ccc21	-23%	-60%	5%	16µM*	?	.
CCCc1ccc2oc(C(=O)N3CCC[C@H]3CO)c(C)c2c1	1%	-29%	.	?	-27%	-9
CC1Cc2ccccc2N1C(=O)CNc1cccc(S(=O)(=O)N2CCCC2)c1 (stereo not drawn)	-1%	-9%	1%	21µM*	15µM*	0
CC(=O)Nc1ccc(OCc2ccc(S(=O)(=O)Cc3ccccc3)cc2)cc1	-19%	-15%	-6%	?	-10%	13
Cc1ccc(NCc2nc3ccccc3n2CCOc2ccccc2C)cc1	?	-60%	15%	?	?	.
Cn1c(=O)cc2c3c(c(N4CCCCC4)ccc31)C(=O)c1ccccc1-2	-17%	-16%	10%	10µM*	?	-13
O=C(O)c1ccccc1-c1ccc(C(F)(F)F)cc1	.	.	10%	-9%	3%	.
OC(c1ccccc1)C(NCc1ccccc1)c1ccccc1 (stereo not drawn)	1%	-29%	.	23µM*	23µM*	-23
COc1cc(NC(=O)COc2ccc(Cl)cc2)ccc1NC(=O)C(C)C	6%	-30%	-6%	?	?	-18
CCOc1ccc(-c2csc(/C(C#N)=C\c3ccc(O)c([N+](=O)[O-])c3)n2)cc1	5µM*	-7%	5%	4.6µM*	3.7µM*	-6
CN(C)c1ccc(CNC(=O)C2(C)Cc3c(-c4ccccc4)ccnc3O2)cc1 (stereo not drawn)	-4%	-2%	.	?	?	?
COc1cccc(CNc2ncnc3nc[nH]c23)c1	1%	1%	1%	?	?	.
CC(C)c1ccccc1-n1c(SCC(=O)N2CCc3ccccc3C2)nc2ccccc2c1=O	?	-1%	1%	23µM*	?	?
Cc1ccc(C2NC(=O)c3ccccc3N2)s1 (stereo not drawn)	-9%	-2%	5%	4.6µM*	5.8µM*	22
O=C(CC1(O)C(=O)N(C/C=C/c2ccccc2)c2ccccc21)c1ccccn1 (stereo not drawn)	?	0%	5%	0.89µM*	1.3µM*	34
CC(O)CNc1ncnc2nc[nH]c12 (stereo not drawn)	4%	-2%	2%	-7%	-3%	9
Cc1ccc(SC(=O)c2c([N+](=O)[O-])c(C)nn2C)cc1	-18%	13%	6%	15µM*	18µM*	-65*
